CSC inhib: cancer stem cell inhibition | cancer stem cell-like cells viability, luminescence | inhibition, % at 7.5 µM | 300,000 compounds, 1.1% hits; in the data active = inhibition above about 75%; tested in HMLE shEcad cells
Mdm2 MdmX PPI: inhibitors of human Mdm2/MdmX interaction; O15151+Q00987; SaOS-2 split-luciferase Mdm2/MdmX complementation, luminescence; inhibition, % at 8 µM; 330,000 compounds, 3% hits; AID 485346;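 active = inhibition of at least 50% at 8 µM in the primary screen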
Beta apoptosis: beta cell apoptosis inhibition | INS-1E cytokine-induced death, ATP luminescence, 48 h; percent of positive-control rescue, neutral wells zero | protection from apoptosis, % (test concentration not listed) | 300,000 compounds, 0.8% hits | AID 435005;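 active = Every replicate reaches about 75%, or at least half do and their mean reaches it too, limit read from the data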;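 note: 0% = cytokine-treated negative control wells and 100% = positive control rescue; higher means more ATP so stronger rescue from cytokine killing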
697 NFkB inh: lowers PMA/ionomycin-induced NF-kB signal in 697 B cells | 697 B-cell NF-kB luciferase reporter, 16 h | inhibition, % at 4 µM | 330,000 compounds, 0.33% hits | AID 435022; in the data active = inhibition above about 35%
Gli-Sufu block: blocks Gli-Sufu signaling in a luciferase reporter | Sufu-KO-LIGHT fibroblasts, Gli luciferase reporter luminescence | inhibition, % at 5 µM | 340,000 compounds, 0.74% hits;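 active = inhibition above about 55%, limit read from the data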;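 note: 0% = DMSO-treated cells and 100% = wells with medium but no cells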
Jurkat NFkB inh: lowers PMA/ionomycin-induced NF-kB signal in Jurkat cells; PMA/ionomycin-induced NF-kB luciferase reporter, luminescence; inhibition, % at 4 µM; 330,000 compounds, 0.53% hits; AID 435003; in the data active = inhibition above about 50%
Mdm2-MdmX conf: human Mdm2/MdmX binding inhibition, confirmed; shares compounds with Mdm2 MdmX PPI; inhibition, % at 8 µM; 10,000 compounds, 55% hits; luminescent assay; in the data active = inhibition above about 40%
Full FLuc ctr: inhibits full-length luciferase, flagging false Mdm2/MdmX hits; shares compounds with Mdm2 MdmX PPI; SaOS-2 full-length luciferase counterscreen, luminescence; inhibition, % at 8 µM; 6,200 compounds, 77% hits;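 active = mean inhibition at 8 µM reaching about 37%, which flags the compound as non-specific, limit read from the data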;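 note: p53-null SaOS-2 cells with luciferase driven by a doxycycline-inducible promoter; compound on cells about two nights before reading with doxycycline added after day one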
Starred values were filed as active, the others as inactive; x = no result shown. Rows were chosen to be rich in hits. Some 4.5% of all compounds tested hit in one or more screens of this group.

SMILES	CSC inhib	Mdm2 MdmX PPI	Beta apoptosis	697 NFkB inh	Gli-Sufu block	Jurkat NFkB inh	Mdm2-MdmX conf	others
Cc1ccc(S(=O)(=O)c2nnn3c2nc(NC2CCN(Cc4ccccc4)CC2)c2ccccc23)cc1C	21	64*	x	-34	36	9	39	Full FLuc ctr=52*
Cc1cc(N2CCN(C)CC2)nc2ccc(NC(=O)c3ccc(Br)o3)cc12	12	30	18	-16	-5	-16	x
C=CCN1C(=O)/C(=C2/Sc3ccc(OC)cc3N2C)SC1=Nc1cccc(O)c1	-1	67*	-7	10	13	0	29
Cc1nn(CC(=O)Nc2ccc3c(c2)OCO3)c(C)c1Cl	-1	-9	0	1	x	-2	x
COC(=O)C1=C(C)NC(C)=C(C(=O)OC)C1C(=O)OCc1nnc(-c2ccccc2Cl)o1	x	50	x	9	5	14	x
COc1ccc(OC)c(C(=O)NC(CC(N)=O)c2ccc(NCCN3CCCC3)c([N+](=O)[O-])c2)c1 (stereo not given)	10	-7	-4	17	4	-11	x
CCOC(=O)N1CCC(NS(=O)(=O)c2cc(C(=O)OC)n(C)c2)CC1	-2	14	-4	-4	0	-2	x
CCCCCCCCNS(=O)(=O)CCNC1CC1	x	x	x	x	5	x	x
CCCCN(CC)CCNC(=O)c1cc2c(=O)[nH]c3ccc(C)cc3c2s1	5	83*	x	-16	2	-13	47*	Full FLuc ctr=68*
O=C(NNc1c2ccccc2nc2ccccc12)c1ccc(Cl)cc1	14	87*	34	-2	10	-17	67*	Full FLuc ctr=43*
O=C(O)c1c2c(nc3ccccc13)/C(=C/c1ccc(OC(F)F)cc1)CCC2	-9	-9	-5	-47	-22	-2	x
Cc1ccc[n+](CC(=O)c2ccc(-c3ccccc3)cc2)c1	-12	14	-7	-11	4	-4	x
Cc1oc(-c2ccccc2Cl)nc1CS(=O)CC(=O)NCCCN1CC(C)CC(C)C1 (stereo not given)	-16	19	-7	0	10	7	x
Cc1ccc2c(c1)[C@H]1[C@H](CO2)[C@H](c2ccccc2)[C@]2(C)C(=O)Nc3ccc(Cl)cc3C(=O)N12	37	35	1	7	-8	0	x
CN(C)S(=O)(=O)c1ccc(N2C(=O)CC2(/C=C/c2ccccc2)C(=O)NC2CCCC2)cc1 (stereo not given)	13	15	5	-9	10	6	x
CNS(=O)(=O)c1cccc(C(=O)OCC(=O)Nc2ccc3ccccc3c2)c1	-7	22	-2	2	-2	-4	x
CCCCCCCCCCCCCCCC(=O)OC(CC(=O)O)C[N+](C)(C)C (stereo not given)	x	-10	x	-16	9	6	x
CN(C)S(=O)(=O)c1ccc(-c2csc(N/N=C/c3ccco3)n2)cc1	20	72*	20	-59	6	31	36
CCCC1(c2ccccc2)NC(=O)N(CC(=O)Nc2ccccc2C(F)(F)F)C1=O (stereo not given)	-12	9	3	1	32	-8	x
CCN1CCN(Cc2c(O)ccc3c2O/C(=C\C=C\c2ccccc2)C3=O)CC1	7	96*	5	-12	21	-6	59*	Full FLuc ctr=37*
COc1cccc2sc(=NC(=O)CCS(=O)(=O)c3ccc(C)cc3)n(C)c12	-1	26	x	16	4	-11	x
Cc1sc2nc(SCC(=O)NCc3ccco3)n(CCc3ccccc3)c(=O)c2c1C	0	63*	24	-6	22	-5	25
COC1(OC)C(/C=C/c2ccc(C)cc2)C(C#N)(C#N)C1(OC)OC (stereo not given)	53	85*	-12	-4	5	19	43*	Full FLuc ctr=35
COc1ccccc1NS(=O)(=O)c1ccc(C)c(NS(=O)(=O)c2cc(C(=O)O)cc(C)c2C)c1	x	13	-2	12	-6	-14	x
COc1ccccc1C(=O)NNC(=O)C1CCCO1 (stereo not given)	-11	21	1	19	-23	15	x
SMILES	CSC inhib	Mdm2 MdmX PPI	Beta apoptosis	697 NFkB inh	Gli-Sufu block	Jurkat NFkB inh	Mdm2-MdmX conf	others
Cc1noc(C)c1CSc1nc2ccccc2nc1NS(=O)(=O)c1ccc(Cl)cc1	82*	63*	x	-8	21	1	-4
CC1(C)COC(/C=C/c2cccc([N+](=O)[O-])c2)=N1	-11	79*	-52	8	-6	9	72*	Full FLuc ctr=39*
CN(C)c1nc(N/N=C\c2ccc(Cl)c([N+](=O)[O-])c2)nc(Nc2ccc(F)cc2)n1	48	72*	0	28	-25	1	14
Cc1ccc2nc(N(CCCN(C)C)C(=O)c3ccc(S(=O)(=O)N4CCc5ccccc5C4)cc3)sc2c1	6	100*	114*	4	12	10	52*	Full FLuc ctr=14
Cn1cc([N+](=O)[O-])c(C(=O)Nc2nc(-c3ccc(Cl)cc3)cs2)n1	103*	94*	x	4	4	7	90*	Full FLuc ctr=44*
O=C(COc1ccc(Br)cc1)Nc1ccc(N2CCOCC2)cc1N1CCOCC1	x	82*	4	-32	-3	33	8
Cc1ccc2[nH]cc(C(=O)CCl)c2c1	13	82*	-81	-23	-7	24	67*	Full FLuc ctr=58*
Cc1ccc(N(CC(=O)NC(C)c2ccccc2)S(=O)(=O)c2c(C)n[nH]c2C)cc1 (stereo not given)	-10	0	2	-54	0	-11	x
CSc1nc(Cl)c(Cc2ccc(OC(C)C)cc2)c(N(C)C)n1	23	-1	11	-38	10	11	x
O=C(NC(=S)Nc1nc(-c2cccc([N+](=O)[O-])c2)cs1)c1cc(Cl)ccc1Cl	43	52*	1	-3	x	-8	-5
COc1ccccc1C(NC(C)=O)c1cc(Cl)c2cccnc2c1O (stereo not given)	101*	67*	94*	-13	-7	3	61*	Full FLuc ctr=31
O=C1OCCC1(c1ccccc1)c1ccccc1	x	11	x	-3	1	-1	x
Cc1cccc(NC(=O)CSc2nc3ccc(NC(=O)CSc4nnnn4-c4ccccc4)cc3s2)c1C	-3	59*	1	17	x	1	-5
O=C(NCc1ccccc1)C1=C[C@H](C2CCCCC2)C[C@H](OCCCCO)O1	-9	1	4	3	7	13	x
OCCNc1ncnc2ccc(Br)cc12	-18	48	-9	13	9	15	x
Cc1nc(CCNC(=O)C2CCC(=O)N(Cc3ccc(Cl)cc3)C2)sc1C (stereo not given)	x	9	x	16	-4	1	x
CC(=O)Nc1ccc(NC(=O)C(C)OC(=O)c2ccc3ccccc3n2)cc1 (stereo not given)	-21	11	1	13	0	12	x
